# Data from PubChem BioAssay AID1645882 (National Center for Advancing Translational Sciences (NCATS), 2021).
# “And” between values parts separate entries of the source, which are not always exact repeats. Identical values can stand only once. In all, about 16,000 compounds went through this assay and about 120 (0.75%) were called active. Another 4% or so got no clear call; they are omitted. Calls come from the whole dose curve; as a rule, active = well fitted inhibition curve with a large enough effect; inconclusive = small, poorly fitted or top-dose-only effect; inactive = no such curve, though single readings can be large or run the other way. The list comes from a sample in which actives are over-represented; it also holds similar structures and randomly drawn compounds. Where a call stands in place of a potency, no number is given. The source holds several records for some structures; these can differ, active in one and inactive in another.
# Molecular target: Rap guanine nucleotide exchange factor 3 (Homo sapiens) (UniProt O95398)
# Sequence (O95398 whole entry, looked up): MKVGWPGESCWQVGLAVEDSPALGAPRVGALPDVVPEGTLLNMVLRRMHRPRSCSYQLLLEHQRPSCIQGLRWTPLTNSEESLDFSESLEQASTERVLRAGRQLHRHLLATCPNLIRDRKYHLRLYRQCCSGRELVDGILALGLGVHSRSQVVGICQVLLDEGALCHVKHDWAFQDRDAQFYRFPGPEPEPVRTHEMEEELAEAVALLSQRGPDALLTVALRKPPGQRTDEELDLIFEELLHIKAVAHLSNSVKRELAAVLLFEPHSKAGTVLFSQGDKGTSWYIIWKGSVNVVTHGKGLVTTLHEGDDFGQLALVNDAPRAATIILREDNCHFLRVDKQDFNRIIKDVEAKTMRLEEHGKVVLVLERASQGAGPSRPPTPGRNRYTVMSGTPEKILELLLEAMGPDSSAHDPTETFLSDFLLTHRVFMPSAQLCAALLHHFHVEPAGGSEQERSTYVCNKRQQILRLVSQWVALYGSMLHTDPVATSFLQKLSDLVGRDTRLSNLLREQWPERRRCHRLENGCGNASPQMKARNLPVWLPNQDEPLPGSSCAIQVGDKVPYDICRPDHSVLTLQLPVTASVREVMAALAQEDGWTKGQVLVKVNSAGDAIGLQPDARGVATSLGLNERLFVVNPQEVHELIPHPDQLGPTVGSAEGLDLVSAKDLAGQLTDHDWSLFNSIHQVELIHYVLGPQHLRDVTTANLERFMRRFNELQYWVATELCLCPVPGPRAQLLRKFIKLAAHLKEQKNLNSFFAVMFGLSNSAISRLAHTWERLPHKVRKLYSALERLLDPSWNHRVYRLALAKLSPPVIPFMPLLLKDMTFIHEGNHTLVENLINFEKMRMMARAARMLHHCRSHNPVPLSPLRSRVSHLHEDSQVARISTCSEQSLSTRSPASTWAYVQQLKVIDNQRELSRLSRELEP
# Assay: Validation qHTS for antagonist of cAMP-regulated guanine nucleotide exchange factor 3 (EPAC1); note: nearly all actives have a fitted effect of over 75% in size
# Details: EPAC1 Rap1B-BODIPY-GDP exchange, fluorescence; series mostly up to 150 µM
# Procedure, shortened: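 EPAC1 (100 nM) mixed with 250 nM RAP1B-BODIPY-GDP and 50 uM GDP; compounds in concentration series, 5 min at room temperature. Fluorescence (ex 480/em 540 nm) read every 5 min for 30 min; normalized to ATA control and DMSO.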
# Potency is the fitted concentration of half-maximal effect.
Structure (SMILES),Potency,"activity change, negative = inhibition"
O=C1CC[C@@H](CN(Cc2cccnc2)C2CCN(c3ccc(NC(=O)c4cnccn4)cc3)CC2)N1,inactive,–
COc1ccc(C2Sc3ccccc3N(CCN(C)C)C(=O)[C@@H]2OC(C)=O)cc1 (stereo not given in full),inactive,–
COC(=O)c1c(OCCN2CCCCC2)cc(=O)n2c1CCN(Cc1cccc3nccnc13)CC2,inactive,–
CCCc1c(OCCCOc2ccc(OCC(=O)O)cc2)ccc(CC=O)c1O,100 µM (active),–
CC(C)=CCC1=C(O)c2ccccc2C(=O)C1=O,inactive,–
CC(=O)N[C@@H](CSC/C=C(\C)CCC=C(C)C)C(=O)O,inactive,–
N#C/C(=C\c1ccc(O)c(O)c1)C(=O)NCCCc1ccccc1,63.1 µM (active) and inactive,–
CCCCc1oc2ccccc2c1C(=O)c1cc(I)c(OCCN(CC)CC)c(I)c1,inactive,–
O=c1cc(-c2ccc(O)cc2)oc2cc(O[C@H]3OC(CO)C(O)C(O)C3O)cc(O)c12 (stereo not given in full),inactive,–
Cc1ccc(C(=O)Nc2ccc(S(=O)(=O)O)c3cc(S(=O)(=O)O)cc(S(=O)(=O)O)c23)cc1NC(=O)c1cccc(NC(=O)Nc2cccc(C(=O)Nc3cc(C(=O)Nc4ccc(S(=O)(=O)O)c5cc(S(=O)(=O)O)cc(S(=O)(=O)O)c45)ccc3C)c2)c1,–,-22% [at 75.8 µM] (inactive)
C[C@H](NC(=O)/C(C#N)=C/c1ccc(O)c(O)c1)c1ccccc1,89.1 µM (active) and inactive,–
CN(CCOc1ccc(CC2SC(=O)NC2=O)cc1)c1ccccn1 (stereo not given),inactive,–
Cc1ncc2c(c1CNC(=O)c1ccsc1)CCN(C(=O)c1c(F)cccc1Cl)C2,inactive,–
Cc1cnc(-n2ncc(C(=O)NCC3COCCO3)c2C2CC2)nc1-c1cccs1 (stereo not given),inactive,–
O=c1oc2c(O)c(O)cc3c(=O)oc4c(O)c(O)cc1c4c23,inactive and 25.1 µM (active),–
Cc1c(C)c2c(c(C)c1O)CCC(C)(COc1ccc(CC3SC(=O)NC3=O)cc1)O2 (stereo not given),100 µM (active),–
CS(=O)(=O)OCCCNCCCOS(C)(=O)=O,inactive,–
O=S(=O)(O)c1cc(N=C=S)ccc1/C=C/c1ccc(N=C=S)cc1S(=O)(=O)O,35.5 µM (active),–
COc1ccc(-c2nc3cnc(Nc4ccccc4)nc3n(Cc3cccs3)c2=O)cc1,inactive,–
CC(=O)/C=C/c1ccc2c(c1)S(=O)(=O)N(C1CCCC1)[C@H]2CC(C)=O,56.2 µM (active),–
CCCCC/C=C\C/C=C\C/C=C\C/C=C\CCCC(=O)O,70.8 µM (active) and inactive,–
CCCc1c(OCCCCc2nn[nH]n2)ccc(C(C)=O)c1O,inactive,–
COc1ccc(C2OC3C(CO)OC(n4cnc5c(=O)[nH]c(N)nc54)C3O2)cc1 (stereo not given),inactive,–
COc1ccc(-c2coc3cc(O)cc(O)c3c2=O)cc1,inactive,–

Structure (SMILES),Potency,"activity change, negative = inhibition"
COc1ccc(-n2c(=O)c(CCc3ccccc3)nc3cnc(N4CCNCC4)nc32)cc1,inactive,–
Cc1ccc2c(/C=C/c3ccc(N(C)C)cc3)ccnc2c1C,inactive,–
CCC1CN(CCNC(=O)c2ccccc2-n2cccn2)Cc2cc(OC)ccc2O1 (stereo not given),inactive,–
O=C(O)C1=CC(=C(c2ccc(O)c(C(=O)O)c2)c2ccc(O)c(C(=O)O)c2)C=CC1=O,56.2 µM (active) and 1.58 µM (active),–
CC(=O)CC(c1ccccc1)c1c(O)c2ccccc2oc1=O (stereo not given),inactive,–
COc1ccc(C(=O)N2CCC3(CC2)CN(c2ccccc2)C3)cc1,inactive,–
O=C(OC[C@H]1O[C@@H](OC(=O)c2cc(O)c(O)c(OC(=O)c3cc(O)c(O)c(O)c3)c2)[C@H](OC(=O)c2cc(O)c(O)c(OC(=O)c3cc(O)c(O)c(O)c3)c2)[C@@H](OC(=O)c2cc(O)c(O)c(OC(=O)c3cc(O)c(O)c(O)c3)c2)[C@@H]1OC(=O)c1cc(O)c(O)c(OC(=O)c2cc(O)c(O)c(O)c2)c1)c1cc(O)c(O)c(OC(=O)c2cc(O)c(O)c(O)c2)c1,11.2 µM (active),–
CCOc1nc2cccc(C(=O)OC(C)OC(=O)OC3CCCCC3)c2n1Cc1ccc(-c2ccccc2-c2nn[nH]n2)cc1 (stereo not given),89.1 µM (active),–
COC(=O)/C(C)=C/CC12OC(C)(C)C3CC(C=C4C(=O)c5cc6c(c(CCC(C)(C)Cl)c5OC431)OC1(C)CCC(=C(C)C)C6C1)C2=O (stereo not given),inactive,–
CCOC(=O)Cc1cccc(-c2cc(CCCCCCc3ccc(O[C@H]4O[C@H](COC(C)=O)[C@@H](OC(C)=O)[C@H](OC(C)=O)[C@@H]4OC(C)=O)c(-c4cccc(CC(=O)OCC)c4)c3)ccc2O[C@H]2O[C@H](COC(C)=O)[C@@H](OC(C)=O)[C@H](OC(C)=O)[C@@H]2OC(C)=O)c1,inactive,–
COc1ccc(-c2nc3cnc(N4CCN(C)CC4)nc3n(-c3ccc(OC)cc3)c2=O)cc1,inactive,–
COc1ccc(N2C(=O)[C@@H]3C[C@H]2CN3Cc2cccn2-c2ccc(Cl)cn2)c(C)c1,inactive,–
Cc1cccc(/C=C/c2cccs2)n1,inactive,–
CS(=O)(=O)Nc1cccc(-c2nccc(NCc3cccs3)n2)c1,inactive,–
COC(=O)c1ccc(-c2cccc3c2OC(CNC(=O)c2ccc4c(c2)OCCO4)C3)nc1 (stereo not given),inactive,–
CN(C)c1ccc(/C=C/c2ccnc3c(-c4ccccc4)cccc23)cc1,inactive,–
CO[C@H]1C=CO[C@@]2(C)Oc3c(C)c(O)c4c(O)c(cc(O)c4c3C2=O)NC(=O)/C(C)=C\C=C/[C@H](C)[C@H](O)[C@@H](C)[C@@H](O)[C@@H](C)[C@H](OC(C)=O)[C@@H]1C,inactive,–
CCCCCCCCCCCCN1[C@@H](CC(=O)O)c2cc(C(F)(F)F)ccc2S1(=O)=O,89.1 µM (active),–
CC(O)c1nc2ccccc2[nH]1 (stereo not given),inactive,–
Cc1nc(N=Nc2ccc(S(=O)(=O)O)cc2S(=O)(=O)O)c(COP(=O)(O)O)c(C=O)c1O,inactive and 12.6 µM (active),–
O=c1c(O)c(-c2cc(O)c(O)c(O)c2)oc2cc(O)cc(O)c12,35.5 µM (active) and 39.8 µM (active) and inactive,–
CCCCCCCCCCCC[n+]1ccc(C)c2ccccc21,inactive,–
COc1cc(/C=C/C(=O)c2cccs2)cc(OC)c1OC,inactive,–
COc1cc(=O)n2c(c1C(=O)N(C)Cc1nonc1C)CCN(Cc1ccc(F)cc1)CC2,inactive,–

Structure (SMILES),Potency,"activity change, negative = inhibition"
COc1cc(O)c2c(=O)c(O)c(-c3ccc(O)c(O)c3)oc2c1,inactive,–
CC(C)c1c(C(=O)NCC(C)(C)N2CCOCC2)cnn1-c1nccc(-c2ccccc2F)n1,inactive,–
COc1cc2c(cc1OC)C1C(=O)c3ccc4c(c3OC1CO2)C=CC(C)(C)O4 (stereo not given),inactive,–
CN(C)c1ccc(/C=C/c2ccnc3c2ccc2ccccc23)cc1,inactive,–
Cc1cccc2[nH]cc(/C=C3/C=Nc4ccccc43)c12,inactive,–
COc1cc(C)c(CN2C[C@H](Sc3ccccn3)C[C@H]2C(=O)N(C)C)cc1C,inactive,–
O=S(=O)(NCc1nc(N2CCCC2)c2cc(Cl)ccc2n1)c1ccccc1OC(F)(F)F,inactive,–
CN(C)c1ccc(/C=C/c2ccnc3ccc4ccccc4c23)cc1,100 µM (active),–
CO[C@H]1C=CO[C@@]2(C)Oc3c(C)c(O)c4c(O)c(c(C=NN5CCN(C)CC5)c(O)c4c3C2=O)NC(=O)C(C)=CC=C[C@H](C)[C@H](O)[C@@H](C)[C@@H](O)[C@@H](C)[C@H](OC(C)=O)[C@H]1C,inactive,–
Nc1c(S(=O)(=O)O)cc(Nc2ccc(Nc3nc(Cl)nc(Nc4ccc(S(=O)(=O)O)cc4)n3)c(S(=O)(=O)O)c2)c2c1C(=O)c1ccccc1C2=O,22.4 µM (active),–
O=C[C@H](O)[C@@H](O)[C@H](O[C@H]1O[C@H](CO)[C@@H](O[C@H]2O[C@H](CO)[C@@H](O)[C@H](O)[C@H]2O)[C@H](O)[C@H]1O)[C@H](O)CO,inactive,–
COc1ccc2c(c1)c(CC(=O)O)c(C)n2Cc1ccc(Cl)cc1,–,-6.29% [at 75.8 µM] (inactive)
COc1cc(=O)n2c(c1C(=O)N(C)Cc1nonc1C)CCN(Cc1ccsc1)CC2,inactive,–
CC1CC[C@@]2(C(=O)O)CCC3(C)C(=CCC4[C@]5(C)CC(O)C(O)[C@](C)(CO)C5C(O)C[C@@]43C)C2C1C (stereo not given in full),inactive,–
O=c1c(O)c(-c2ccc(O)c(O)c2)oc2cc(O)cc(O)c12,inactive and 79.4 µM (active),–
CC(C)C[C@@H](CO)N1CCN(Cc2ccccc2)CCC1=O,inactive,–
O=C(/C=C\c1ccc(O)c(O)c1)O[C@@H](Cc1ccc(O)c(O)c1)C(=O)O,inactive,–
Cc1ccccc1C1(CC(=O)N2CCN(C)CC2)CC(=O)N(Cc2ccncc2)C1=O (stereo not given),inactive,–
CCCCC(CC)COS(=O)(=O)O (stereo not given),inactive,–
CCCCC(CC)COC(=O)c1ccccc1O (stereo not given),inactive,–
OC1(c2cccnc2)CCN(Cc2ccc3c(c2)CN(Cc2cc4ccccc4s2)CCO3)CC1,inactive,–
N[C@@H](Cc1ccc(O)c(I)c1)C(=O)O,inactive,–
COc1cc(O)c(C(=O)c2ccccc2)cc1S(=O)(=O)O,inactive,–
Cn1c(=O)c(-c2ccccc2)nc2cnc(Nc3ccccc3)nc21,inactive,–

Structure (SMILES),Potency,"activity change, negative = inhibition"
COc1ccc(-n2c(CNC(=O)c3ccccc3C(F)(F)F)nnc2SC)cc1,inactive,–
CC(C)(C)OC(=O)NS(=O)(=O)NOCc1ccccc1,inactive,–
C=C1[C@@H](O)[C@H](CC(C)C)N(Cc2ccccc2Br)S1(=O)=O,89.1 µM (active),–
Cc1ccc2c(Cl)cc(Cl)c(O)c2n1,inactive,–
COc1cccc(-c2oc3ccccc3c(=O)c2O)c1,inactive,–
Nc1nc2c(nc(Sc3ccc(Cl)cc3)n2C2OC(CO)C(O)C2O)c(=O)[nH]1 (stereo not given),inactive,–
CCCOC(=O)c1cc(O)c(O)c(O)c1,inactive,–
Cc1c(C(=O)N(C)Cc2cccc3ncccc23)cnn1-c1nccc(-c2ccccc2F)n1,inactive,–
O=C1C=CC2=C3c4cc(O)c(O)cc4C[C@]3(O)COC2=C1,inactive,–
O=C(NCC1CCC2(CCN(Cc3c[nH]c4ccccc34)CC2)O1)C1CCOCC1 (stereo not given),inactive,–
CC1(C)CC2/C(CO)=C/C=C/[C@](C)(O)CC[C@]21O (stereo not given in full),inactive,–
CC(=O)[C@H](CC(C)C)NC(=O)[C@@H](CC(C)C)NC(=O)[C@H](CC(C)C)NC(=O)OCc1ccccc1,inactive,–
COc1c2ccccc2nc2occc12,inactive,–
O=C(O)/C=C/c1ccc(O)c(O)c1,inactive,–
O=C1C=CC2=C3c4cc(O)c(O)cc4C[C@@]3(O)COC2=C1,inactive,–
O=c1c(-c2ccccc2)nc2cncnc2n1Cc1ccccc1,inactive,–
CC(Oc1ccccc1)C(=O)NCC1Cc2cc(F)cc(-c3ccccn3)c2O1 (stereo not given),inactive,–
Cc1cc2c(cc1C)N[C@]1(C[C@H]3CCCC(=O)N4CC[C@@H](C1)[C@@H]34)C(=NCc1ccccc1)N2,inactive,–
O=C(Nc1cc(C(=O)Nc2ccc(S(=O)(=O)O)cc2S(=O)(=O)O)cc(C(=O)Nc2ccc(S(=O)(=O)O)cc2S(=O)(=O)O)c1)Nc1cc(C(=O)Nc2ccc(S(=O)(=O)O)cc2S(=O)(=O)O)cc(C(=O)Nc2ccc(S(=O)(=O)O)cc2S(=O)(=O)O)c1,15.8 µM (active),–
Nc1ncnc2c1nc(Br)n2C1OC(CO)C(O)C1O (stereo not given),inactive,–
O=c1cc(-c2ccc(O)cc2)oc2cc(O)cc(O)c12,inactive,–
CN(C)c1ccc(/C=C/C=C/c2ccnc3ccccc23)cc1,inactive,–
Cc1ccc2c(c1)CN(CCC(=O)NCc1cc(C)n(C)n1)CC(C)O2 (stereo not given),inactive,–
